# Data reported in the supplement of paper PMC10811239.
# Tested on: LEGO organoid PT (PTEN-/-; TP53-/-)
# Assay: bioluminescence (viable cell) signal fold change after vs before treatment, normalised to DMSO (ratio); higher = more tumour cell growth / less inhibition
# Conditions: 10 µM; treatment time 6 days
# Description: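 Luc2-labelled iPSC-derived glioblastoma-like organoids (LEGOs, genotypes PT = PTEN-/-;TP53-/-, PTCC = plus CDKN2A/B-/-, PTN = plus NF1-/-) were treated with 10 uM drug for 6 days (applied every other day) at 37 C. Bioluminescence imaging was done before treatment and 2 days after the last dose. BLI signals were normalised to the DMSO control on the same day and then to the pre-treatment signal (N=3).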
row,SMILES,bioluminescence
1,CCOC(=O)c1cncn1[C@H](C)c1ccccc1 [Etomidate],1.09
2,CCN(C)C(=O)Oc1cccc([C@H](C)N(C)C)c1 [Rivastigmine],1.31
3,CN[C@@H]1C[C@H]2O[C@@](C)([C@@H]1OC)n1c3ccccc3c3c4c(c5c6ccccc6n2c5c31)C(=O)NC4 [Staurosporine],0.0178
4,Cc1n[nH]cc1-c1cc2[nH]c([C@@H]3CC4CCN3CC4)nc(=O)c2s1 [Simurosertib],1.6
5,NCC(CC(=O)O)c1ccc(Cl)cc1 (configuration not stated) [Baclofen],0.694
6,O=C(O)CCCc1ccc(N(CCCl)CCCl)cc1 [Chloroambucil],1.03
7,CC(C)C[C@H]1C(=O)N2CCC[C@H]2[C@]2(O)O[C@](NC(=O)[C@@H]3C[C@@H]4c5cccc6[nH]cc(c56)C[C@H]4N(C)C3)(C(C)C)C(=O)N12.CC(C)[C@@]1(NC(=O)[C@@H]2C[C@@H]3c4cccc5[nH]cc(c45)C[C@H]3N(C)C2)O[C@@]2(O)[C@@H]3CCCN3C(=O)[C@H](Cc3ccccc3)N2C1=O.CC(C)[C@H]1C(=O)N2CCC[C@H]2[C@]2(O)O[C@](NC(=O)[C@@H]3C[C@@H]4c5cccc6[nH]cc(c56)C[C@H]4N(C)C3)(C(C)C)C(=O)N12.CCC(C)[C@H]1C(=O)N2CCC[C@H]2[C@]2(O)O[C@](NC(=O)[C@@H]3C[C@@H]4c5cccc6[nH]cc(c56)C[C@H]4N(C)C3)(C(C)C)C(=O)N12.CS(=O)(=O)O [Dihydroergotoxine mesylate],0.998
8,Cc1cccc([C@H](C)c2cnc[nH]2)c1C.Cl [Dexmedetomidine HCl],0.872
9,NCC1(CC(=O)O)CCCCC1 [Gabapentin],1.08
10,CN(C)C(=O)Oc1ccc[n+](C)c1.[Br-] [Mestinon],0.942
11,Cl.Cn1c(CCCC(=O)O)nc2cc(N(CCCl)CCCl)ccc21 [Bendamustine hydrochloride],0.772
12,CC(C)c1cccc(C(C)C)c1O [Propofol],1.34
13,CCC1(c2ccc(N)cc2)CCC(=O)NC1=O (configuration not stated) [Aminoglutethimide],0.724
14,CC[C@@H](C(N)=O)N1CCCC1=O [Levetiracetam],0.803
15,COc1ccc(C(CN(C)C)C2(O)CCCCC2)cc1.Cl (configuration not stated) [Venlafaxine hydrochloride],0.615
16,CCN(C)C(=O)Oc1cccc([C@H](C)N(C)C)c1.O=C(O)[C@H](O)[C@@H](O)C(=O)O [Rivastigmine tartrate],2.08
17,COc1cc2c(cc1OC)[C@@H]1CC(=O)[C@@H](CC(C)C)CN1CC2.COc1cc2c(cc1OC)[C@H]1CC(=O)[C@H](CC(C)C)CN1CC2 [Tetrabenazine],0.657
